# Results published in PubChem BioAssay (NCI).
# This is part of a sample that, as a whole, favours compounds with a hit. Of some 83,000 tested, about 20% had one in any assay.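 How to read the values: 0–100, growth inhibition (40 = 60% inhibited); 0, no net growth; -100 to 0, cell death (-40 = 40% of starting cells died; -100 = all dead).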 A number with no mark means an inactive call. Calls of active or inactive are those of the source. How the source made its calls: active means growth percent below 10; inactive means the rest.
# How the values were obtained:
# Assay in all cases: NCI-60 one-dose screen, 48 h (100 = growth as untreated, 0 = no growth, -100 = all killed)
# Conditions in all cases: 10 µM unless noted
# T-47D breast = system: T-47D breast
# BT-549 breast = system: BT-549 breast
# MDA-MB-435 melanoma = system: MDA-MB-435 melanoma
# SW-620 colon = system: SW-620 colon
# MCF7 breast = system: MCF7 breast
# HCT-116 colon = system: HCT-116 colon
# HCC-2998 colon = system: HCC-2998 colon
# KM12 colon = system: KM12 colon
Structure (SMILES),growth (T-47D breast),growth (BT-549 breast),growth (MDA-MB-435 melanoma),growth (SW-620 colon),growth (MCF7 breast),growth (HCT-116 colon),growth (HCC-2998 colon),growth (KM12 colon)
c1ccc2c(c1)cnc1ccccc12,96.8%,106%,102%,98.5%,94.3%,100%,101%,102%
C/C(=N\NC(=S)N1CCCCC1)c1ccccn1,17.9%,29.4%,14.6%,21.9%,12.8%,13.3%,34.8%,13%
COc1ccc(-c2[nH]nc(N)c2-c2cc(OC)c(OC)c(OC)c2)cc1,52.8%,3.37% (active),-69.2% (active),23%,16.3%,6.24% (active),1.36% (active),3.55% (active)
Cc1ccc(S(=O)(=O)NC(CCC(=O)Nc2ccc(Cl)cc2)C(=O)Nc2ccc(Cl)cc2)cc1 (centres undefined),16.5%,27.3%,38.4%,31.1%,30%,23.8%,23.5%,12.8%
COc1ccc(/C(=C\c2ccc3c(c2)OCO3)C(=O)Nc2nc3ccc(F)cc3s2)cc1OC,101%,97.1%,99.8%,104%,94.9%,97.7%,109%,96.3%
Cc1ccc2cc3c(NC(=O)c4cccnc4)nn(C)c3nc2c1,69.6%,97.4%,95.5%,92.5%,81.6%,86.2%,91%,85.6%
CCOCC(O)(c1ccc(Cl)cc1)c1ccc(Cl)cc1,98.5%,115%,102%,97.4%,110%,93%,109%,90.4%
COc1ccc(NC(=O)/C=C/c2ccc(Cl)c(Cl)c2)cn1,71%,67.1%,91.1%,104%,71.7%,84.8%,118%,78.2%
Oc1[nH]c2ccc(Cl)cc2c1/C=c1/ccc2c(c1)N=C(c1ccc(F)cc1)N=2,62.6%,27.8%,-44% (active),19.3%,10.6%,9.48% (active),74%,48.6%
N#CC1=C(N)Oc2nc[nH]c(=O)c2C1c1cccs1 (centres undefined),95.2%,103%,101%,102%,97.1%,106%,114%,108%
CCN(CC)CCCNc1cccc2c(C)cc(OC)nc12,98.7%,87.4%,115%,102%,84.8%,95.1%,90.2%,100%
COc1ccc(/C=C2\N=C(c3cccnc3)N(c3ccccc3)NC2=O)cc1,90.2%,94.3%,97.3%,92.3%,91.5%,97.1%,99.7%,95.3%
COCCCNCC(=O)Nc1c(C)cccc1C,103%,104%,112%,114%,114%,110%,122%,109%
CC1(C)C2CCC(O)(C(=O)O)C1C2 (centres undefined),96.1%,104%,99.1%,115%,95.7%,117%,118%,118%
O=C(O)C1[S][Sb]([CH](C(=O)O)[CH](C(=O)O)[Sb]2[S]C(C(=O)O)C(C(=O)O)[S]2)[S]C1C(=O)O (centres undefined),86.8%,63.8%,116%,103%,67.9%,100%,108%,100%
CCCCN(CCCC)CCC(=O)c1ccc(OC)c2ccccc12,41.4%,108%,83.3%,61.5%,15.1%,72.1%,105%,71.1%
CCOC(=O)c1c(NC(=O)c2ccccc2)sc2c(O)c(CN(CC)CC)ccc12,44.9%,0.881% (active),-55.4% (active),19.6%,8.33% (active),7.59% (active),11.6%,2.35% (active)

Structure (SMILES),growth (T-47D breast),growth (BT-549 breast),growth (MDA-MB-435 melanoma),growth (SW-620 colon),growth (MCF7 breast),growth (HCT-116 colon),growth (HCC-2998 colon),growth (KM12 colon)
COc1ccc(-c2nc(-c3cc(OC)cc(OC)c3)[nH]c2-c2ccc(OC)cc2)cc1,6.56% (active),51%,48.7%,73.6%,34.9%,40.8%,42.9%,46.5%
COc1cccc(Cn2c(-c3nonc3NC(C)=O)nc3ccccc32)c1,42.3%,41.6%,-35% (active),28.7%,47.4%,42.7%,49.3%,30.4%
Cc1nc2n[nH]c(N)c2nc1C,101%,118%,107%,108%,94.8%,109%,103%,106%
O=C1C=CC(=O)N1CO,132%,116%,127%,115%,104%,104%,107%,128%
CC(=O)N[C@@H](CCC(N)=O)C(=O)O,107%,118%,99.6%,94.1%,98.8%,96.3%,99.5%,103%
COc1ccc(-c2nnc(SCC(=O)Nc3ccc(C(=O)/C=C/c4ccc(Cl)cc4)cc3)n2-c2ccccc2)cc1,88%,84.6%,105%,101%,95.3%,76%,103%,98.2%
CC1=C(O)C(=O)C(c2c(C)cc(C)c(Br)c2C)=C(O)C1=O,83.3%,73.1%,73.2%,85.5%,56.5%,54.4%,63%,67.7%
CC1=C(C(=O)Nc2ccc(F)cc2)C(c2ccc(C)cc2)C2=C(CC(C)(C)CC2=O)N1 (centres undefined),85.2%,97.2%,94.9%,81.9%,91.1%,96.3%,107%,102%
CCOC(=O)c1ccccc1SC(C[N+](=O)[O-])c1ccccc1 (centres undefined),60.6%,88.4%,-58.1% (active),55.8%,1.05% (active),3.98% (active),8.62% (active),91.6%
CC(C)CC(NC(=O)OCC1c2ccccc2-c2ccccc21)C(=O)O (centres undefined),95.8%,97%,93.7%,116%,89.4%,103%,112%,106%
CC(C)c1ccc(Cn2ccc3c4c(N)nc(NC5CC5)nc4ccc32)cc1,-54.8% (active),-71.2% (active),-97% (active),-82.6% (active),-82% (active),-82.8% (active),-78.6% (active),-79.2% (active)
COc1ccc([C@@H]2[C@@H](Oc3ccccc3)C(=O)N2c2cc(OC)c(OC)c(OC)c2)cc1F,87.4%,1.45% (active),-27.5% (active),26.2%,14.1%,2.37% (active),12.9%,11.7%
O=C1Nc2ccccc2/C1=C/c1c[nH]c2ccccc12,68.3%,73.5%,92.3%,100%,63.2%,79.2%,98.6%,23.1%
COC1CC(N)C2OC(c3ccccc3)OCC2O1 (centres undefined),107%,106%,102%,99.6%,92.7%,102%,102%,103%
COc1ccc([C@@H]2[C@@H](Cl)C(=O)N2c2cc(OC)c(OC)c(OC)c2)cc1C,77.7%,6.51% (active),-33.7% (active),26.7%,20.5%,3.33% (active),19.5%,12.8%
CC(=O)[C@H]1CC[C@H]2[C@@H]3CC[C@H]4CC=CC[C@]4(C)[C@H]3CC[C@]12C,95.2%,102%,101%,101%,114%,84.8%,97.2%,113%
